# aSyn yeast inh: inhibitors of alpha-synuclein toxicity in yeast; hit rate 0.14% among 370,000; AID 652106; Potency, µM (titrated, usually from 46.1 µM), without a hit: at the highest dose growth rescue (activation), usual class: activators; Yeast expressing alpha-synuclein, growth rescue, BacTiter-Glo, 24 h; also: % of control where 0% means no effect; nearly all actives have a fitted effect of over 65% in size
#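 Rescue of yeast growth: cells expressing toxic alpha-synuclein, induced in galactose at OD600 0.02, incubated with compound 24 h at 30 C. ATP luminescence quantified growth; inhibitors of toxicity appear as activators.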
# FUS suppressor: rescues growth of FUS-expressing yeast; S. cerevisiae FUS-expressing, growth rescue, OD600, 24 h; Potency, µM (titrated, usually from 76.6 µM), actives largely listed as activators; hit rate 0.24% among 390,000;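 also: plate controls were DMSO vehicle for no effect and reference control for full effect; nearly all actives have a fitted effect of over 55% in size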
#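 Cultures pregrown in 2.5% raffinose medium are shifted to minimal medium containing 2% galactose to express toxic FUS. Compounds are tested at several concentrations. After 24hr at 30C, growth is quantified at 600 nm absorbance.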
# Abeta rescue: A-beta toxicity reversal in yeast; yeast expressing A-beta42, growth rescue, OD600, 48 h; response scale: 0% DMSO, 100% iron-clioquinol control; Potency, µM (highest dose often 46.1 µM), hits mostly activators; hit rate 0.063% among 410,000; also: nearly all actives have a fitted effect of over 55% in size
#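 Yeast A-beta toxicity model in growth medium with pinned compounds, 48 h at 30 C; growth read as absorbance at 600 nm. Normalized to FeCl3/clioquinol equimolar mix (positive) and DMSO (negative).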
# TDP43 rescue: TDP-43 toxicity inhibition in yeast. TDP-43 expressing yeast growth rescue, BacTiter-Glo, 24 h. Potency, µM (highest dose often 46.1 µM), for the others: at the highest dose growth rescue (activation), most hits filed as activators. hit rate 1.8% among 410,000. AID 652104; also: % of control where 0% means no effect; nearly all actives have a fitted effect of over 50% in size
#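 Yeast cells expressing TDP-43 under galactose induction are exposed to compounds for 24 hr at 30 deg C. BacTiter-Glo luminescence measures growth, so protective compounds score as activators.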
# * = called active by the depositor; i = inactive; ? = inconclusive; · = no result given; [ ] = another dose, or the depositor's remark. An excerpt weighted towards active compounds, which were near 2.1% of everything screened. Calls follow the shape of the dose curve; as a rule, active = well fitted curve in the direction sought with a large enough effect; inconclusive = small, poorly fitted or top-dose-only effect, or another doubt; inactive = no such curve, though single readings can be large; an effect the other way counts as inactive or inconclusive. Potency is read from the fitted curve at half-maximal effect.
SMILES,aSyn yeast inh,FUS suppressor,Abeta rescue,TDP43 rescue
Cn1ccc2c(-c3ccc(C(=O)O)cc3)cc3c(c21)C1CCC3O1 (stereo unspecified),3.4%,i,i,22.4µM*
Cc1cccc(NC(=O)C2(C)Cc3ccccc3C(=O)O2)c1 (stereo unspecified),?,i,i,22.0%
COc1ccc(S(=O)(=O)n2oc(=O)cc2-c2ccccc2)cc1,9.8%,i,i,?
S=C(Nc1cccc(Br)c1)c1ccccc1,-10.5%,i,?,12.6µM*
Clc1ccc(-c2csc(N/N=C/c3cccnc3)n2)c(Cl)c1,-0.9%,?,i,12.6µM*
COc1ccc(CN2C(=O)N3Cc4ccccc4C3CS2(=O)=O)cc1 (stereo unspecified),·,i,·,·
c1ccc(CCCc2nc(-c3cccnc3)no2)cc1,2.9%,i,i,8.91µM*
CN(CCc1ccccc1)C(=O)c1ccc2c(c1)ncn2C1CCCCC1,·,i,·,·
CC(C)Sc1nc(N)nc(-c2cccs2)c1C#N,0.5%,i,i[9.22 µM],17.8µM*
O=C(CC(=O)c1ccccc1)c1ccccc1,6.3%,·,i,-17.7%
O=C(Cc1ccccc1[N+](=O)[O-])OCC(=O)c1ccccc1Br,1.9%,i,i,12.6µM*
CN(Cc1ccccc1)C(=O)CCn1c(=O)oc2ccccc21,9.2%,i,i,15.2%
O=c1ccn(Cc2ccccc2)c(SCc2ccccc2)n1,-1.1%,·,i,7.6%
COc1ccc(OC)c(CCNC(=O)C2=C(C)C(=O)OC23CCC(C)CC3)c1 (stereo unspecified),·,i,i,21.6%
CCCCC(=O)NNC(=S)NC(=O)c1cccc([N+](=O)[O-])c1,?,i,i,14.1µM*
Fc1ccccc1NC(=S)Nc1ccc(Br)cc1,-41.3%,i,i,12.6µM*
Cc1ccc(C(=O)Nc2cccc(N(C)S(C)(=O)=O)c2)cc1S(=O)(=O)Nc1ccccc1,9.8%,35.5µM*,i,-24.2%
Cc1nnc(N2CCCC(C(=O)NCCc3ccc(Cl)cc3)C2)c2nn(-c3ccccc3)c(C)c12 (stereo unspecified),·,i,i,0.0%
Clc1ccccc1-c1cnc2sc(NCc3ccc4c(c3)OCO4)nn12,6.6%,i,i,3.98µM*
CC(C)CN(CC(C)C)c1ccc(/C=C/c2ccnc3ccccc23)cc1,-57.2%,·,·,·
Cc1cc(C)cc(NC(=O)NCCCN2CCN(c3ccc(F)cc3)CC2)c1,·,i,·,·
C=CC[C@H](CC(=O)N(CCO)Cc1ccccc1)C(=O)N[C@H](COC(=O)[C@@H](CC=C)CC(=O)OC(C)(C)C)Cc1ccccc1,-2.2%,7.94µM*,i,-15.3%
O=C(NNC(=S)NC(=O)c1ccccc1)c1cccc([N+](=O)[O-])c1,-2.2%,i,?,26.9%
O=C(CCc1ccccc1)N[C@H]1[C@H](OCc2ccccc2)CCC[C@@]12C(=O)N(Cc1ccccc1)c1ccc(-c3ccsc3)cc12,·,i,·,·
CCSc1nc2ccccc2n1Cc1ccccc1F,-11.2%,i,i,14.1µM*
SMILES,aSyn yeast inh,FUS suppressor,Abeta rescue,TDP43 rescue
Cn1nc(C(=O)NCc2cccc(Cl)c2)c2c1-c1ccccc1SC2,·,i,i,20µM*
Oc1c(Cl)cc(Cl)cc1/C=N/NC(=S)NC1CC2C=CC1C2 (stereo unspecified),1.0%,i,?,-6.4%[1.82 µM]
O=C(NC(=S)NC1CCCc2ccccc21)c1ccco1 (stereo unspecified),-11.2%,i,11.2µM*,?
C#CCOCCOCCOCCNc1nc(N2CCN(C(=O)CCCCCCCCCCNC(=O)[C@H](CO)n3cc(CCCSC)nn3)CC2)nc(N2CCN(C(=O)CCCCCCCCCCNC(=O)[C@H](CCCN=C(N)N)n3cc(C[C@@H](C)CC)nn3)CC2)n1,-32.5%,8.91µM*,i,-7.8%
CCOC(=O)C(=O)Nc1nc(-c2ccccc2)c(-c2ccccc2)o1,?,·,?,10.4%
O=C(NCc1cccc(Cl)c1)c1ccc2c(c1)OCCO2,1.0%,i,i,10µM*
O=C(COC(=O)/C=C/c1ccc(C(F)(F)F)cc1)NC1CCCC1,10.8%,i,i,10µM*
Cc1cc(C=Nc2ccc(/C=C/c3ccnc4ccccc34)cc2)ccc1N(C)C,2.7%,·,·,·
Cn1ccc2c(-c3cncc4ccccc34)cc3c(c21)C1CCC3C1 (stereo unspecified),-20.0%,i,i,28.2µM*
CN(C)c1ccc(/C=C/c2cc(/C=C/c3ccc(N(C)C)cc3)c3ccccc3n2)cc1,-69.3%,·,·,·
COc1ccc([C@H]2CC(=O)C=C(c3ccccc3OC)C2)cc1OC,8.6%,i,i,20µM*
Cc1ccc(Cl)cc1N1CCN(c2ncnc3c2nc2n3CCCCC2)CC1,·,i,i,25.1µM*
Cn1nc(-c2ccccc2)c(CO)c1Oc1cccc(C(F)(F)F)c1,3.6%,i,i,11.2µM*
Cc1cccc(NC(=O)CN2C(=O)N/C(=C/c3cc(C)n(C(C)C)c3C)C2=O)c1,21.2%,20µM*,i,-9.0%
CCOC(=O)[C@@H]1c2[nH]c3ccccc3c2C[C@@]2(C(=O)OC)C=CCN12,·,i,·,·
Cc1ccc2nc(N(Cc3cccnc3)C(=O)C3CCCCC3)sc2c1,·,i,i,5.62µM*
Cc1cccc(N2CCN(C3=NC(=O)C(=C4CCCCC4)S3)CC2)c1,·,i,i,7.08µM*
Cc1ccc(N2C(S)=C(C#N)C(=O)NC23CCCCC3)cc1,0.9%,·,i,22.4µM*
COc1ccc2nc3oc(C(=O)N4CCCCC4)cc3cc2c1,-6.5%,i,i,?
N#Cc1c2c(c(Cl)n3c1nc1ccccc13)CCCC2,4.4%,·,·,·
CCC(NC(=S)NCc1ccc(F)cc1)c1ccccc1 (stereo unspecified),-1.9%,i,11.2µM*,15.6%
Cc1ccc(NC(=O)Cn2nnc(C(=O)Nc3ccc(C)c(C)c3)c2N)cc1,2.8%,22.4µM*,i,3.8%
Cc1cccc(Oc2c(C=O)c3ccccc3n2C)c1,-4.8%,i,i,17.8µM*
CNC(=O)CC1C(=O)N(Cc2ccccc2)C(=S)N1NC(=O)c1cccc(F)c1 (stereo unspecified),-9.4%,·,i,6.8%
Cc1c(Cl)cccc1N1CC(c2nc3ccccc3n2Cc2ccccc2F)CC1=O (stereo unspecified),·,i,i,25.1µM*
CCCc1cc(C(=O)Cc2ccc(F)cc2)c(O)cc1O,-49.7%,i,i,?
CCOC(=O)c1ccc(NC(=O)c2c(-c3c(F)cccc3Cl)noc2C)cc1,·,i,i,?
CCOc1ccc(S(=O)(=O)Nc2nc3ccccc3nc2Cl)cc1,0.7%,i,i,22.4µM*
Cc1ccc(S(=O)(=O)N2CCN(C(=O)c3ccc(COc4ccccc4)o3)CC2)cc1,-3.1%,i,i,19.8%
O=S(=O)(c1ccccc1F)N1CCC(c2nc3ccccc3o2)CC1,·,i,·,·
